Data: the supplement of paper PMC11732987, “Enantioselective OTUD7B fragment discovery through chemoproteomics screening and high-throughput optimisation” (Communications Chemistry, 2025)

Assays:
Assay in all cases: log2 ratio of Biotin-Ahx-Ub-VS probe labelling (fragment/DMSO); higher = less target engagement (more negative = stronger competition), active = hit call of the paper (q ≤ 0.05, log2 ratio ≤ -1)
Conditions in all cases: compound concentration: 200 uM; treatment time: 3 h
USP16 = USP16 (UniProt Q9Y5T5)
How it was run: (§1)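 Labelled DUBs were enriched with NeutrAvidin, digested with LysC and trypsin, and run by diaPASEF LC-MS/MS. The labelling used Biotin-Ahx-Ub-VS at 0.5 µM final for 1 h on HEK293T lysate (495 µg per sample) previously treated in triplicate with fragment at 200 µM or vehicle for 3 h. Values are average log2 fragment/vehicle ratios by unpaired t-test on global-median-normalised Spectronaut quantities of proteins with ≥2 unique peptides.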

USP19 = molecular target: T1, USP19 (UniProt O94966)
T1 sequence (whole entry): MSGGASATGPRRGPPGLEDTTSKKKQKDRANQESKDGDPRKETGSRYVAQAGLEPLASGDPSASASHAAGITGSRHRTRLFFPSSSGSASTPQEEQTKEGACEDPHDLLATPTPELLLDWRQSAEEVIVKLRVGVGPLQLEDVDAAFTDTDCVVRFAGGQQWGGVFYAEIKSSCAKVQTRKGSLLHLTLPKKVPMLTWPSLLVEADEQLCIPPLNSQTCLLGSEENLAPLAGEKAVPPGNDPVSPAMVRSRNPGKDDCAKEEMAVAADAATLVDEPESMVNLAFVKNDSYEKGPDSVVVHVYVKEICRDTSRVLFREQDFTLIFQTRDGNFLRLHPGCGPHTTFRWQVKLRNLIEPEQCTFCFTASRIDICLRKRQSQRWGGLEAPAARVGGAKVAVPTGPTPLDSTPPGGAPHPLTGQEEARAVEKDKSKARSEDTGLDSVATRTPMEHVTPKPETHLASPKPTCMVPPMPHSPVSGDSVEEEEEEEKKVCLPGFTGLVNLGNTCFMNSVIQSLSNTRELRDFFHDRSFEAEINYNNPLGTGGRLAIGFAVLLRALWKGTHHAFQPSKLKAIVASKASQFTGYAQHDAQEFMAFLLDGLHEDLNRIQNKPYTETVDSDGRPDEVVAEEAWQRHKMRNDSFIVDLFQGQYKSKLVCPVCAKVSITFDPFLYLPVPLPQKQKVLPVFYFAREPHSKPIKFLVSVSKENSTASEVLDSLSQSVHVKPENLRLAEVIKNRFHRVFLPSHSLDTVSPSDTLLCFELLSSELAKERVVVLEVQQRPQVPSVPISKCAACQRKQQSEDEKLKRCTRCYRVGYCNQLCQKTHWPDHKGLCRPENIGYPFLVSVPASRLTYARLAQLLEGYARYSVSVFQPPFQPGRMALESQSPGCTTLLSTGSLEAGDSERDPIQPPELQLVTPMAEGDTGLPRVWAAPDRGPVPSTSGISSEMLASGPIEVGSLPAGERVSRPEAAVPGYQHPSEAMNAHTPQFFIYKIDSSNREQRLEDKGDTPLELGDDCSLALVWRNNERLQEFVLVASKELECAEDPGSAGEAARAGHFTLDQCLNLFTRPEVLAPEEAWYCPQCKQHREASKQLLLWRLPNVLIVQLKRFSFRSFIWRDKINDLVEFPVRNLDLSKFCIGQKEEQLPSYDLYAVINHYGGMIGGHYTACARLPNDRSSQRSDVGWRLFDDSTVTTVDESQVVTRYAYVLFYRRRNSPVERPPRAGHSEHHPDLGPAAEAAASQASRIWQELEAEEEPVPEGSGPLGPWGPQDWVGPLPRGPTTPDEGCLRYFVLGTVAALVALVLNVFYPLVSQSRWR
How it was run: as §1

USP24 = USP24 (UniProt Q9UPU5)
How it was run: as §1

USP25 = molecular target: T2, USP25 (UniProt Q9UHP3)
T2 sequence (whole entry): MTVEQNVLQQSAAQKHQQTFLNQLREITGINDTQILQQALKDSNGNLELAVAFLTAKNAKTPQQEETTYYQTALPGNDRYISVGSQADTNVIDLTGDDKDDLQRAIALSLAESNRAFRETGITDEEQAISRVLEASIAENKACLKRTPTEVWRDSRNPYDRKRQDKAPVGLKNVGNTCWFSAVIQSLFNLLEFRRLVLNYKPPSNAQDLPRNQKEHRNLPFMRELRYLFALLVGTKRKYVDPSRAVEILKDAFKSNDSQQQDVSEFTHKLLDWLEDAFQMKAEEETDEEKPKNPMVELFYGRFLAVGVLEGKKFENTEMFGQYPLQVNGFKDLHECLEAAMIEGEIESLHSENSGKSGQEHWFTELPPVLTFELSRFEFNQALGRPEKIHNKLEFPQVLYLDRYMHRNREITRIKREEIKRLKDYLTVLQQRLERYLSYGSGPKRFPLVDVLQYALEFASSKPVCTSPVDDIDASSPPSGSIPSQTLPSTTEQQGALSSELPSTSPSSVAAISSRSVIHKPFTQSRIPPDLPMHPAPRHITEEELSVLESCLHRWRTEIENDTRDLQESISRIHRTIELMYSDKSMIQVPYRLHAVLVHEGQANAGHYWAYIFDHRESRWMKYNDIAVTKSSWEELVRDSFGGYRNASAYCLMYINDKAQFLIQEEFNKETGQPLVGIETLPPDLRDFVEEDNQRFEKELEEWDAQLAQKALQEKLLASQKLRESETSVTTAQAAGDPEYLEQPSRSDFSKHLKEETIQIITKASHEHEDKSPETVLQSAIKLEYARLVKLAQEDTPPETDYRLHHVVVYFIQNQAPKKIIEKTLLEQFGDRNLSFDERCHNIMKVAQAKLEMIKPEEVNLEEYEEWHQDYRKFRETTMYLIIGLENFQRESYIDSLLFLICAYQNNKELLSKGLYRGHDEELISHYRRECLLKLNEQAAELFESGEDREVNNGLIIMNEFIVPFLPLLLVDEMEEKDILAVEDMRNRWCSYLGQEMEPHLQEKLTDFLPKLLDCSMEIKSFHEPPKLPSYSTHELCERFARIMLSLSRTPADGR
How it was run: as §1

USP28 = molecular target: T3, USP28 (UniProt Q96RU2)
T3 sequence (whole entry): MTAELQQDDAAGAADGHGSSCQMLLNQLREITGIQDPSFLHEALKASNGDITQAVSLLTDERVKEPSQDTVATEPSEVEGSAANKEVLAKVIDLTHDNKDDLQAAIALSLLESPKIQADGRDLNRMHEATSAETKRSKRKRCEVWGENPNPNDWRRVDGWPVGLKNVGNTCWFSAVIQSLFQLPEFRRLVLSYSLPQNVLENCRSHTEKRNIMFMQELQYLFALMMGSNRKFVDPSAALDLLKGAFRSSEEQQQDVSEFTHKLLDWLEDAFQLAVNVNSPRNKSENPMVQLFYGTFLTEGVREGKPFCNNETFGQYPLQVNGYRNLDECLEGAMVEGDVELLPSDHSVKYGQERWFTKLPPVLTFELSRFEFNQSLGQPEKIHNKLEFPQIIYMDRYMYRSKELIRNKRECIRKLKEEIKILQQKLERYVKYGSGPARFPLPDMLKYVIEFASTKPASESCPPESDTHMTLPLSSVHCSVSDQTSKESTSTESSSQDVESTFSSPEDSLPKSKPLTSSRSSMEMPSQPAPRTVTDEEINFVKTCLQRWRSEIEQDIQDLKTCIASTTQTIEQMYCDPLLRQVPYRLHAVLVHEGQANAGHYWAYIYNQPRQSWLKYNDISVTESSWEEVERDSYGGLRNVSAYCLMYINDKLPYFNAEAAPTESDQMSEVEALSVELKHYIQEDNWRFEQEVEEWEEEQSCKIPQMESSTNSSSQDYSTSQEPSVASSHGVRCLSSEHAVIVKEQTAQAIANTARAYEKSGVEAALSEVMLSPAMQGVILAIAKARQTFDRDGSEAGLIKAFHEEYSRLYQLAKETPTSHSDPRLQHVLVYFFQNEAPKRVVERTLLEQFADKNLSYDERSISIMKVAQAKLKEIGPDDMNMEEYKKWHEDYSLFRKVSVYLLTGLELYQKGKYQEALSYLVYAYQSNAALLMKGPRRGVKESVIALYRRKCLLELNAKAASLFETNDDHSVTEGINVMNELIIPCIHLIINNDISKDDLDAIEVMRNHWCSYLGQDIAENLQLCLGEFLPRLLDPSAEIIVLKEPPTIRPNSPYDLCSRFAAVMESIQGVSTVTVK
How it was run: as §1

Measured: log2 ratio of Biotin-Ahx-Ub-VS probe labelling

USP24, sequence (Q9UPU5 whole entry): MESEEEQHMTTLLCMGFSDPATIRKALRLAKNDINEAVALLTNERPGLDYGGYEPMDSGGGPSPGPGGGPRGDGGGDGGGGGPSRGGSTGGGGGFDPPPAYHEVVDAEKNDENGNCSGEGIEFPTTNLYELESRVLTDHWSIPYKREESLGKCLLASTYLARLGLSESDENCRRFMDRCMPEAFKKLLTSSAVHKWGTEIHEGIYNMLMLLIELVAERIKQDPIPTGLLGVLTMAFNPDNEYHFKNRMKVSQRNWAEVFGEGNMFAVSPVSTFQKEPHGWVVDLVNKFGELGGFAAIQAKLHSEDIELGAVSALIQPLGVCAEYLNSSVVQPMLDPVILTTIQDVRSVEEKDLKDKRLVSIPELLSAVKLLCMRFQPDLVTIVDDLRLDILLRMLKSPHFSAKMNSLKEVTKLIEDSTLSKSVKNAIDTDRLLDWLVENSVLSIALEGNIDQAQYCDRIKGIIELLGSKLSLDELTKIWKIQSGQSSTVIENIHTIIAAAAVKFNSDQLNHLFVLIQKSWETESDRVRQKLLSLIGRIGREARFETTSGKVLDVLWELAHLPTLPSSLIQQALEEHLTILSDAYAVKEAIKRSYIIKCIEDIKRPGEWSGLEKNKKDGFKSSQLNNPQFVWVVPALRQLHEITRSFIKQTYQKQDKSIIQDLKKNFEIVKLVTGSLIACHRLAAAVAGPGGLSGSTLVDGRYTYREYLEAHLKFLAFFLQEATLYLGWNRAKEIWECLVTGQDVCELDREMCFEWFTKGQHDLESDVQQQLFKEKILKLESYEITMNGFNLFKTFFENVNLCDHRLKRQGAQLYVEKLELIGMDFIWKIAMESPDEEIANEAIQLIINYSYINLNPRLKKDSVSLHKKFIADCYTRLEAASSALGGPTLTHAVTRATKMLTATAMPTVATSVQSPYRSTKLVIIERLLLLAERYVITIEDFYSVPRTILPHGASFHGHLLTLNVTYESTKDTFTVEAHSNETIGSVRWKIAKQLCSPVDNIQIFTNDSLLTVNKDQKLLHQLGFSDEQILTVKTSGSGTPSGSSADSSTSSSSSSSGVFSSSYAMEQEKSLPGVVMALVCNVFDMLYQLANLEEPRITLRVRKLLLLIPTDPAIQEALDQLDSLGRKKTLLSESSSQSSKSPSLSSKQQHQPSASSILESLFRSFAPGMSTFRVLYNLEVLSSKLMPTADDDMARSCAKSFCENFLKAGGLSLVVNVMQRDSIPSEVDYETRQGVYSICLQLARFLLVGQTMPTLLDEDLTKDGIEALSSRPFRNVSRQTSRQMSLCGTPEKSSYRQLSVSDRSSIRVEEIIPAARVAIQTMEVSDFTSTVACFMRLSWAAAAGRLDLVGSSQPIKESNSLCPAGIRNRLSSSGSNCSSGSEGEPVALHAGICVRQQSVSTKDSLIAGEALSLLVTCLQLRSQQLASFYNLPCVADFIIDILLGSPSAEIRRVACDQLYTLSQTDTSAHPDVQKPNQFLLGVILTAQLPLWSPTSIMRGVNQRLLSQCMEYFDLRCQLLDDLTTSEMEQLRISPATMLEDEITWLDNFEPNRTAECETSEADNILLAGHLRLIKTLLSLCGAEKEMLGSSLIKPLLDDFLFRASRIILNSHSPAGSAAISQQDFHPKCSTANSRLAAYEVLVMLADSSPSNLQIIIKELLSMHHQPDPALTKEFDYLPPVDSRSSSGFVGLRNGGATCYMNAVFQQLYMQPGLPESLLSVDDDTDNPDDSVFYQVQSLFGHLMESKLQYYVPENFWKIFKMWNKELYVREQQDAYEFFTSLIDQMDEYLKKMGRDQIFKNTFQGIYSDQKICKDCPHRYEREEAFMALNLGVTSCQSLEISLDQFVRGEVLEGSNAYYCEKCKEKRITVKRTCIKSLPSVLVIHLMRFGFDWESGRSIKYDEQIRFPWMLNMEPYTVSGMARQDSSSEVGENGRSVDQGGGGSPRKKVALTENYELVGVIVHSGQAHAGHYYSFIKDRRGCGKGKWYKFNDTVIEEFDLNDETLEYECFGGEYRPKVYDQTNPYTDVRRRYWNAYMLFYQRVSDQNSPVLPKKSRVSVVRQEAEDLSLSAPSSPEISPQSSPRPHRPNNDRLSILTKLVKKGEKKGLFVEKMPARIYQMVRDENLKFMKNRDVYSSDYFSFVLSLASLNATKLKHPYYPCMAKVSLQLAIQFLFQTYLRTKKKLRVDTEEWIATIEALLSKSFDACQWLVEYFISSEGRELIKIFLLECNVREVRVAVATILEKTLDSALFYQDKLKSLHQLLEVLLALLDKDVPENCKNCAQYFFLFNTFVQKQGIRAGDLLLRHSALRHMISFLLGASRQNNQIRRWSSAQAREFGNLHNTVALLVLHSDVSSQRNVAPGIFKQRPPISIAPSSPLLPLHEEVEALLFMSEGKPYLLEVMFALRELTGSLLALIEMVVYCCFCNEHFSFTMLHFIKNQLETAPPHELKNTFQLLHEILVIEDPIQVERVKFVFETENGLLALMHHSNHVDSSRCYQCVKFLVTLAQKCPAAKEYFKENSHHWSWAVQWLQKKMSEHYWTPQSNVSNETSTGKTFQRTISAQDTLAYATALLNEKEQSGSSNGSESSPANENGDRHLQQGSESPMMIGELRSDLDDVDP
USP16, sequence (Q9Y5T5 whole entry, looked up, the tested form may be a part): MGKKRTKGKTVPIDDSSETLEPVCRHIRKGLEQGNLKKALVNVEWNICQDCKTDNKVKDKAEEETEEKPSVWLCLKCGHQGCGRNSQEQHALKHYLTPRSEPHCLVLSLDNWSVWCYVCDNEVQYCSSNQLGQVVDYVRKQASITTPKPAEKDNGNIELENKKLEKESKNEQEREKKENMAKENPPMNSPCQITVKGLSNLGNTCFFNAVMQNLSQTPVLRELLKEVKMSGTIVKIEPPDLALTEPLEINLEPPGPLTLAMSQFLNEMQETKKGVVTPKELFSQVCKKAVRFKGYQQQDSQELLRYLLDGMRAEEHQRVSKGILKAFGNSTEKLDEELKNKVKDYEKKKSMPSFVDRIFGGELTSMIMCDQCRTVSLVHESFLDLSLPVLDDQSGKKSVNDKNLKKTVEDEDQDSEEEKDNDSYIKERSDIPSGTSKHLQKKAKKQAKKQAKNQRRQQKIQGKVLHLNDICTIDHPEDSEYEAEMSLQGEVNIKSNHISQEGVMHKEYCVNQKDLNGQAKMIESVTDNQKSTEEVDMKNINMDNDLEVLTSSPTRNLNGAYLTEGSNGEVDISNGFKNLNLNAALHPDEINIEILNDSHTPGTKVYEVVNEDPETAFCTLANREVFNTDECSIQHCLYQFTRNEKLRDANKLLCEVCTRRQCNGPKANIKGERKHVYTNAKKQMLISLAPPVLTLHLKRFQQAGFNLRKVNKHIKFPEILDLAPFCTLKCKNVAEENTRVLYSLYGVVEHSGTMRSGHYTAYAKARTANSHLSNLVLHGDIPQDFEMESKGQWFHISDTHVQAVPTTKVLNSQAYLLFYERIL

C[C@H]1CN(C(=O)CCl)CCN1C(=O)c1cnn(C)c1.Cl
inactive: USP16 -0.146 | USP19 -0.18 | USP24 -0.132 | USP25 -0.0187 | USP28 -0.325
